Results on 11 compounds are retold here after PubChem BioAssay.

As usually defined, the remaining activity is the signal under treatment as a percentage of the control signal. As a reminder, the inhibition is the change of the read-out against control, counted positive when it falls.

Assay [1] concerns Aerobactin synthetase IucA (Klebsiella pneumoniae). In words: IucA aerobactin synthetase inhibitors, biochemical, Tocris library, absorbance (AID 1345561; call rule not given here;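 note: 100% = enzyme without compound and 0% = no enzyme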). Particulars: purified IucA enzyme assay, absorbance (OD) read-out; stronger effect = lower value;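 tested at 8 µM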.
Assay [2] is described as follows: polyglutamine-triggered caspase-3 activation inhibitors, cell-based (AID 1583). Particulars: polyglutamine-induced caspase-3 activation, cell assay; stronger effect = higher value;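 tested at 10 µM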.
Assay [3] in a line: suppressors of polyQ aggregation in yeast, 75Q-TubU reporter (AID 1593). Particulars: Yeast 75Q polyglutamine aggregation reporter.
Assay [4] is described as follows: inhibitors of mitochondrial cytochrome c release, biochemical, purified mitochondria (AID 1603).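 Note: mouse liver mitochondria challenged with calcium chloride; signal normalized to the plate average as 100%.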 Particulars: stronger effect = lower value.
A short description of assay [5]: growth inhibition of DIPG glioma cells, dose response, cell-based, SU-DIPG-XIII, MIPE4.0, CellTiter-Glo, qHTS (AID 1347061; cut-off not given, nearly all actives have AC50 up to about 37 µM;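 note: cells exposed to compound for 48 hours before readout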). Particulars: SU-DIPG-XIII viability, CellTiter-Glo ATP luminescence. (Cellular ATP, detected with luciferase, serves as a proxy for viable cell number.)
A short description of assay [6]: SU-DIPG-VI glioma cell viability, MIPE4.0 library, CellTiter-Glo luminescence, qHTS (AID 1347066; cut-off not given, nearly all actives have AC50 up to about 30 µM;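 note: cells exposed to compound for 48 hours before readout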). Particulars: CellTiter-Glo ATP luminescence.
The nature of assay [7]: circadian clock period modulators, cell-based, LOPAC library, luminescence reporter (AID 2774; call rule not given here;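 note: values are relative to mean of DMSO wells on each plate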). Particulars: circadian reporter cells, at 7 µM, actives lie on both sides.
The test system of assay [8] is Hepatitis C virus NS3 helicase. In words: HCV NS3 helicase inhibitors, primary screen, biochemical, fluorescence polarization, LOPAC1280 library (AID 687035; in the data active = inhibition above about 37%). Particulars: Purified HCV NS3 helicase, Cy5-dT15 ssDNA binding fluorescence polarization; stronger effect = higher value; concentration not given here. For orientation: Fluorescence polarisation rises when a labelled molecule tumbles more slowly, as on binding a larger partner.

A short description of assay [9]: Cy5 fluorescence quenching or enhancement artefacts, artefact control for HCV NS3 helicase inhibitor project, biochemical, LOPAC1280 (AID 687037; call rule not given here). Particulars: Cy5-DNA-NS3h complex fluorescence interference counterscreen. For orientation: Counterscreens check selectivity or assay interference.
Assay [10] in a line: modifiers of HSF1 nuclear foci, imaging, Selleck Cancer Library (AID 1347162; in the data active = plate-normalised HSF1 focus index below about 0.46). Particulars: human cells, at 10 µM; SSMD: measured here: HSF1 foci SSMD mean; cell count: measured here: cell number; plate-normalised HSF1 focus index: stronger effect = lower value.
Assay [11] can be described thus: LFS_MB_1R medulloblastoma cell growth inhibition, synergistic combos for chromothripsis tumors, cisplatin or BGB combos (AID 1671452).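 Note: cells exposed for 96 hours before readout.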 Particulars: LFS_MB_1R medulloblastoma cells, stronger effect = higher value.
A short description of assay [12]: MDA-MB-436 breast carcinoma cell growth inhibition, synergistic combos for chromothripsis tumors, BGB or cisplatin combos (AID 1671458; call rule not given here;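 note: cells exposed for 96 hours; 0% = vehicle DMSO and 100% = killing by high DMSO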). Particulars: MDA-MB-436 breast carcinoma growth inhibition, drug combinations, stronger effect = higher value.
The nature of assay [13]: growth inhibition of BT084 medulloblastoma cells, cell-based, ICGC_MB145, cisplatin and BGB IC40 combos (AID 1671461).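 Note: cells exposed to drugs for 96 hours; 0% = vehicle DMSO and 100% = high DMSO full killing control.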 Particulars: drug combinations, stronger effect = higher value.
A short description of assay [14]: growth inhibition of RCMB18 medulloblastoma cells, cell-based, cisplatin and BGB IC40 combos (AID 1671462).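 Note: cells exposed to compound for four days.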 Particulars: stronger effect = higher value.
A short description of assay [15]: growth inhibition of CRL1545 osteosarcoma cells, cell-based, cisplatin and BGB IC20 combos (AID 1671464).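 Note: cells exposed to compound for 96 hours before readout; 0% = vehicle DMSO and 100% = high DMSO killing control.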 Particulars: stronger effect = higher value.
[16] abbreviates: measured here: combination with BGB IC40, at 0.05 µM.
Where [17] appears, read: measured here: combination with cisplatin, at 0.5 µM.
Where [18] appears, read: measured here: combination with cisplatin, at 5 µM.
The mark [19] stands for this setting: measured here: BGB combination, at 0.5 µM.
[20] abbreviates: measured here: BGB combination, at 5 µM.
The mark [21] stands for this setting: measured here: cisplatin combination, at 0.5 µM.
The mark [22] stands for this setting: measured here: cisplatin combination, at 5 µM.
The mark [23] stands for this setting: cisplatin combination, at 0.5 µM.
Where [24] appears, read: measured here: BGB IC40 combination 0.05 uM, at 0.05 µM.
Setting [25] is: measured here: BGB IC40 combination, at 0.05 µM.
[26] abbreviates: measured here: with BGB IC20 combination, at 0.5 µM.
[27] abbreviates: measured here: with cisplatin IC20 combination, at 0.5 µM.

Values joined by “and” are separate entries in the source; they are usually repeats but may differ in a detail not shown here. Equal entries are not always repeated. Results filed as inconclusive are left out. Active and inactive are the calls of the source. Cut-off read from the data, not from the text of the source, unless noted: active = inhibition above about 80%; inactive = the rest.

Consider `Cc1cccc(Nc2cc(Cl)nc(SCC(=O)O)n2)c1C`, for which, in [1], the remaining activity was 107% (inactive).

On to `Cc1ccc(O)cc1`, for which the inhibition in [2] turned out to be 26.8%. Further, the score in [3] stood at 0.73. In addition, the cytochrome c release ratio in [4] is 0.32.

For the compound `CCCCCCCCCCCCCCCCCCOP(=O)([O-])OC1CC[N+](C)(C)CC1`, the result in assay [5] and in assay [6] was inactive.

On to `CN1CCN(C2Cc3ccccc3Sc3ccc(Cl)cc32)CC1` (stereo unspecified), for which the period change in assay [7] was 0.285 h (inactive). Besides, the inhibition in [8] was -1% (inactive). Further, the fluorescence ratio (interference) in [9] was 1 (inactive).

Turning to `O=C(CCCN1CCC(O)(c2cccc(C(F)(F)F)c2)CC1)c1ccc(F)cc1`, the period change in assay [7] is 0.235 h (inactive). Moreover, in assay [8], the inhibition is -3% (inactive). Also, in assay [9], the fluorescence ratio (interference) is 1 (inactive).

Consider `O=C(O)CCC(=O)OC[C@@H](NC(=O)C(Cl)Cl)[C@H](O)c1ccc([N+](=O)[O-])cc1`, for which the inhibition in assay [2] came out at 29.9%. In assay [3], the score came out at 1.53. Further, the cytochrome c release ratio in assay [4] was 0.7.

For `CCc1cccc(N(C)C(N)=Nc2cccc3ccccc23)c1`, in assay [7], the period change is -0.08 h (inactive). The inhibition in assay [8] was 1% (inactive). For the same compound, in assay [9], the fluorescence ratio (interference) is 1 (inactive).

As to `NC1=NCC2c3ccccc3Cc3ccccc3N12` (stereo unspecified), the inhibition in assay [8] was -2% (inactive). In addition, the fluorescence ratio (interference) in assay [9] was 1 (inactive).

With `Cc1ccc(-n2nc(C(C)(C)C)cc2NC(=O)Nc2ccc(OCCN3CCOCC3)c3ccccc23)cc1`, in assay [10], the SSMD turned out to be 3.54, the cell count was 7570 and the plate-normalised HSF1 focus index is 1.13 (inactive).

As for `CCCC(CCC)C(=O)O`, the inhibition is -27.6% (inactive) and -16.5% (inactive) in [11] (at 0.5 µM); -35.5% and -12.1% in assay [11] (setting [16]); -35% and -39.3% in assay [11] (setting [17]); 2.7% and -48.1% in assay [11] (setting [18]); -30.4% (inactive) and 1.93% (inactive) in [12] (at 0.5 µM); -29.6% and 4.62% in assay [12] (setting [19]). The inhibition in assay [12] (setting [20]) was -20.8% and 1.95%; in [12] (setting [21]), -40.6% and 3.21%; in [12] (setting [22]) it was -25.9% and 1.52%; in assay [13] (at 0.5 µM), -33.9% (inactive) and -3.36% (inactive); in assay [13] (setting [23]), -10.5% and -11.6%; in assay [13] (cisplatin combination, at 5 µM), -5.4% and -1.37%. The inhibition in assay [13] (setting [24]) is -20.5% and -59.5%; in assay [13] (single agent, at 5 µM) it was -18.9% and -8.84%; in [14] (at 0.5 µM), -2.59% (inactive) and -3.82% (inactive); in assay [14] (cisplatin combo, at 5 µM), -12% and -15.7%; in [14] (setting [25]) it was -2.36% and -1.73%; in assay [14] (setting [17]), 10.5% and -4.92%. The inhibition is -25.2% and -0.151% in assay [14] (single agent, at 5 µM); -19.7% (inactive) and -18.9% (inactive) in [15] (at 0.5 µM); -18.4% and -23.1% in assay [15] (setting [26]); -23.1% and -18.8% in assay [15] (setting [27]); -52.6% and 9% in [15] (single agent, at 0.05 µM); 8.56% and -31.8% in assay [15] (single agent, at 5 µM).

`CCn1cc(C(=O)O)c(=O)c2ccc(C)nc21`: the inhibition in [11] (at 0.5 µM) was -19% (inactive) and -13.7% (inactive); in [11] (setting [16]), -21.7% and -0.433%; in assay [11] (setting [17]), -30.2% and 15.7%; in assay [11] (setting [18]), -1.32% and 14.5%; in [12] (at 0.5 µM) it was -9.6% (inactive) and -19.2% (inactive); in [12] (setting [19]), -10.5% and -16.3%. Also, the inhibition in assay [12] (setting [20]) is -0.497% and -4.71%; in [12] (setting [21]) it was -19.6% and -33.6%; in assay [12] (setting [22]), -0.491% and -16.4%; in [13] (at 0.5 µM), -9.05% (inactive) and -29.1% (inactive); in [13] (setting [23]), -8.44% and -23.5%; in assay [13] (cisplatin combination, at 5 µM), -55.2% and -59.3%. Further, the inhibition in assay [13] (setting [24]) was 10.8% and -9.88%; in assay [13] (single agent, at 5 µM), -16.7% and -23%; in assay [14] (at 0.5 µM) it was 1.01% (inactive) and -9.08% (inactive); in [14] (cisplatin combo, at 5 µM), 0.823% and 3.11%; in assay [14] (setting [25]) it was 11.9% and -0.784%; in assay [14] (setting [17]), -11.3% and -2.66%. In addition, the inhibition in [14] (single agent, at 5 µM) was -12.4% and -29.6%; in assay [15] (at 0.5 µM), -14.9% (inactive) and -26.1% (inactive); in assay [15] (setting [26]), -12.1% and -5.6%; in [15] (setting [27]) it was -16.3% and -36.4%; in [15] (single agent, at 0.05 µM) it was -17.6% and 10%; in [15] (single agent, at 5 µM), 0.11% and -3.86%.
